The whole screen tested about 340,000 compounds, of which about 1,000 (0.29%) were called active. Rule as the data show it: inconclusive = inhibition above about 29% without an active follow-up result; inactive = below that. Not all results are given here. Measured potencies and affinities stand elsewhere.
Biological target: Genome polyprotein (Dengue virus type 2 (strain 16681-PDK53)) (UniProt P29991)
Assay: flavivirus cap methylation enzyme inhibition – biochemical, confirmation dose response, primary screen (AID 588689)
Conditions: Dengue-2 NS5 methyltransferase capping enzyme assay, at 25 µM, stronger effect = higher value
[1] = measured here: pilot screen replicate inhibition

SMILES	inhibition	inhibition [1] [%]
O=C(CCNC(=O)c1ccc([N+](=O)[O-])cc1)Oc1ccc(F)c(F)c1	-4.42% (inactive)	
CCOC(=O)Cn1cnc2sc3c(c2c1=O)CCC3	-3.92% (inactive)	
Cn1ccnc1SCC(=O)Nc1cc(F)ccc1F	-1.95% (inactive)	
COc1cccc2c1C(=O)C=C(C)C2=O	5.85% (inactive)	
COC1=CC(=O)c2ccccc2C1=O	0.72% (inactive)	
Cc1ccc(C)c(OCC(O)CN2CCc3ccccc3C2)c1C (stereo unspecified)	-0.98% (inactive)	
CNS(=O)(=O)c1cccc(C(=O)NCC(c2ccco2)N(C)C)c1 (stereo unspecified)	-4.17% (inactive)	
Cc1ccc(NC(=O)COC(=O)C2C3CC4OC(=O)C2C4C3)cc1 (stereo unspecified)	-4.16% (inactive)	
COc1ccc(N2CC(C(=O)OCC(=O)Nc3cccc(C)c3)CC2=O)cc1 (stereo unspecified)	-2.68% (inactive)	
CCC(c1ccc(O)c(O)c1)C(CC)c1ccc(O)c(O)c1 (stereo unspecified)	-0.78% (inactive)	
CCC(c1ccc(O)cc1)C(CC)c1ccc(O)cc1 (stereo unspecified)	-4.4% (inactive)	
O=C(O)c1ccccc1SCc1csc(-c2ccccc2)n1	-4.89% (inactive)	
O=C(Cc1ccc(Br)cc1)NCCCn1ccnc1	-12.3% (inactive)	
CCc1ccc(S(=O)(=O)Nc2ccc(O)c3ccccc23)cc1	36.9% (inactive)	
CCc1ccc(S(=O)(=O)NC(CC(=O)O)c2ccccc2)cc1 (stereo unspecified)	-2.12% (inactive)	
Cc1oc2c(cc(NS(=O)(=O)c3ccc(Cl)cc3)c3ccccc32)c1C(=O)O	14.3% (inactive)	
COC(=O)CNC(c1ccccc1)c1cc(Br)ccc1NS(=O)(=O)c1ccccc1 (stereo unspecified)	-1.28% (inactive)	
Cc1ccc(S(=O)(=O)Nc2ccc(Br)cc2C(NCC(=O)O)c2ccccc2)cc1 (stereo unspecified)	-7.12% (inactive)	
CC(=O)Nc1ccccc1NS(=O)(=O)c1cccc([N+](=O)[O-])c1	-5.88% (inactive)	
O=C(c1ccccc1NS(=O)(=O)c1cccc([N+](=O)[O-])c1)N1CCCC1	-1.62% (inactive)	
CC(=O)Nc1ccccc1NS(=O)(=O)c1ccc(Cl)cc1	-10.2% (inactive)	
COc1ccccc1OCC(=O)OCC(=O)NC1CCCCC1	1.94% (inactive)	
Cc1ccc(CNC(=O)C(C)C2Sc3ccccc3NC2=O)cc1 (stereo unspecified)	3.04% (inactive)	
CC(=O)c1ccc(S(=O)(=O)N2CCN(c3nn(C)c(=O)n(C)c3=O)CC2)cc1	-1.46% (inactive)	

SMILES	inhibition	inhibition [1] [%]
CCn1nc(C(=O)Nc2cccc(S(=O)(=O)N3CCCC3)c2)c2ccccc2c1=O	-8.08% (inactive)	
Cc1nc(CC(=O)NNS(=O)(=O)c2cccc(Cl)c2Cl)cs1	-1.61% (inactive)	
CN(C(=O)COC(=O)c1ccc(Cl)s1)C1(C#N)CCCCC1	-4.33% (inactive)	
Cc1ccc(S(=O)(=O)N(C)CCCC(=O)N2CCOCC2)cc1	-2.14% (inactive)	
O=C(OCc1ccc(F)cc1)c1ccc2c(c1)-c1ccccc1C2=O	6.7% (inactive)	
CCOC(=O)c1ccc(COC(=O)c2ccc3c(c2)-c2ccccc2C3=O)cc1	13.5% (inactive)	
O=C(CCS(=O)(=O)c1ccc(Br)cc1)Nc1ccc(Br)cc1F	-13.3% (inactive)	
Cc1cc(C)n2nc(SCC(=O)N(C)c3c(N)n(Cc4ccccc4)c(=O)[nH]c3=O)nc2n1	-7.52% (inactive)	
CCOC(=O)N/N=C/c1cc(C)n(-c2cccc3ccccc23)c1C	1.3% (inactive)	
Cc1cc(C)n(CC(=O)NC2CCCCC2C)c(=O)c1C#N (stereo unspecified)	-0.74% (inactive)	
O=C1C=C(N2CCOCC2)c2ccccc2C1=O	9.17% (inactive)	
NC1=CC(=O)C(=O)c2ccccc21	27.9% (inactive)	
COc1ccc(C(C)=O)cc1CSc1nc2cc(C(=O)O)ccc2c(=O)n1Cc1ccccc1	4.46% (inactive)	
O=C(CSc1nncs1)NCCNC(=O)CSc1nncs1	-2.96% (inactive)	
Cc1[nH]n(-c2ccccc2)c(=O)c1Sc1ccc(Cl)cc1	13.9% (inactive)	
Cc1[nH]n(C(C)(C)C)c(=O)c1Sc1ccccc1	-11.6% (inactive)	
CC(C)(C)c1ccc(-c2nc(C=O)c3ccccn23)cc1	0% (inactive)	
N#C/C(=C/c1cccc([N+](=O)[O-])c1)C(=O)Nc1ccccc1O	5.78% (inactive)	
N#C/C(=C\c1ccccc1)C(=O)NNS(=O)(=O)c1ccc(Br)cc1	13.6% (inactive)	
COC(CNC(=O)c1coc2nc3ccccc3nc12)OC	-7.62% (inactive)	
COC(CNC(=O)c1cccnc1)OC	-7.01% (inactive)	
O=[N+]([O-])c1ccc(CN2CCC(Cc3ccccc3)CC2)cc1	-6.79% (inactive)	
CCN1CCN(CCCNC(=O)CNC(=O)c2nn(-c3ccc(OC)cc3)c(=O)c3ccccc23)CC1	0.79% (inactive)	
CCCCCc1nnc(N)s1	0% (inactive)	

SMILES	inhibition	inhibition [1] [%]
CN1CCN(NC(=O)CSc2ccc(Cl)cc2Cl)CC1	-10.7% (inactive)	
CCOC(=O)c1c2c(n(Cc3ccccc3)c1C)C(=O)C(=O)c1ccccc1-2	25.5% (inactive)	
CCOC(=O)c1c(C)nc2c(c1-c1cc(OC)ccc1OC)C(=O)c1ccccc1-2	0% (inactive)	3.65
Cc1ccc(NC2=CC(=O)C(=O)c3ccccc32)cc1	54.8% (inactive)	5.15
O=C1C=C(Nc2ccc(F)cc2)c2ccccc2C1=O	0.37% (inactive)	
CC(C)(C)c1ccc(C2(C)NC(=O)N(CC(=O)c3ccc[nH]3)C2=O)cc1 (stereo unspecified)	-2.04% (inactive)	
CC(OC(=O)c1cccc(-n2cnnn2)c1)c1nc2ccccc2c(=O)[nH]1 (stereo unspecified)	-3.65% (inactive)	
CC(=O)OCC1=C(C(=O)O)N2C(=O)C(NC(=O)CCn3nc(C)c(Cl)c3C)C2SC1 (stereo unspecified)	0.78% (inactive)	
CC(=O)OCC1=C(C(=O)O)N2C(=O)[C@@H](NC(=O)Cc3ccccc3)[C@H]2SC1	-1.45% (inactive)	
O=C(O)c1cccc(NC(=O)c2ccc3c(c2)C(=O)N(Cc2ccco2)C3=O)c1	-0.72% (inactive)	
O=C(O)CCCN1C(=O)/C(=C\c2ccco2)SC1=S	47.7% (inactive)	
O=C(O)COc1ccccc1/C=C1\SC(=O)N(Cc2ccc(F)cc2)C1=O	8.1% (inactive)	
Cc1nn(-c2ccccc2)c(Cl)c1/C=C1\SC(=S)N(C)C1=O	4.37% (inactive)	
CN1C(=O)/C(=C\c2ccccc2OCc2ccccc2)SC1=S	-2.61% (inactive)	
O=C(O)CCCCN1C(=O)/C(=C\c2ccc(OCc3ccccc3)c(OCc3ccccc3)c2)SC1=S	6.5% (inactive)	
O=C1NC(=O)/C(=C/c2ccccc2OCc2ccccc2)S1	11.6% (inactive)	
O=C1NC(=O)/C(=C\c2ccccc2OCc2ccccc2)S1	-0.78% (inactive)	
Cc1nn(-c2ccccc2)c(Cl)c1/C=C1\C(=O)N(C)C(=S)N1C	-12.7% (inactive)	
CC(Oc1ccccc1)C(=O)N=C1SC2CS(=O)(=O)CC2N1Cc1ccccc1 (stereo unspecified)	0% (inactive)	
Cc1nc(-c2ccccc2)sc1C(=O)Nc1ccccc1F	0% (inactive)	
CCOC(=O)N1CCN(C(=O)c2cn(CC)c3ccc(S(=O)(=O)N(C)C4CCCCC4)cc3c2=O)CC1	2.95% (inactive)	
O=C(NO)C1CC2C=CC1C2 (stereo unspecified)	-6.15% (inactive)	
CCn1ccc2c(OCC(=O)NCCc3ccc(OC)c(OC)c3)cccc2c1=O	-3.6% (inactive)	
CC(=C\c1ccccc1)/C=C1/SC(=S)N(CCC(=O)O)C1=O	11.1% (inactive)	

SMILES	inhibition	inhibition [1] [%]
CCOc1ccccc1C=C1SC(=S)N(CC)C1=O	6.98% (inactive)	
CN1C(=O)S/C(=C/c2ccccc2OCc2ccc(C(=O)O)cc2)C1=O	5.16% (inactive)	
CC(=C\c1ccccc1)/C=C1/SC(=S)N(CCCC(=O)O)C1=O	19% (inactive)	
O=C(Nc1cccc(C(=O)O)c1)/C(=C\c1ccccc1)NC(=O)c1ccccc1Cl	-2.05% (inactive)	
O=C1CCc2cc(S(=O)(=O)NCCc3ccc(Cl)cc3)cc3c2N1CC3	3.62% (inactive)	
O=S(=O)(c1cccc2cccc(Cl)c12)N1CCCC1	-4.68% (inactive)	
O=C(CCC1CCCN(C(=O)CCC(F)(F)F)C1)NCc1ccc(F)c(F)c1 (stereo unspecified)	-0.74% (inactive)	
O=C(COC(=O)c1ccco1)NCc1ccccc1Cl	3.03% (inactive)	
Nc1ccc(S(=O)(=O)c2cccc(N)c2)cc1	-5.56% (inactive)	
Nc1ccc(S(=O)(=O)c2ccc(N)cc2)cc1	1.49% (inactive)	
COCCn1c(C)cc(C(=O)CSc2n[nH]c(N)n2)c1C	-0.41% (inactive)	
O=C1c2c([N+](=O)[O-])cc([N+](=O)[O-])cc2S(=O)N1Cc1ccccc1 (stereo unspecified)	10.1% (inactive)	
O=c1c2c([N+](=O)[O-])cc([N+](=O)[O-])cc2sn1Cc1ccccc1	18.3% (inactive)	
COC(=O)c1ccc(NC(=O)CCCCCn2nnc3ccccc3c2=O)cc1	-0.65% (inactive)	
O=C1CN(C(=O)N[C@@H](Cc2ccccc2)C(=O)N[C@H](Cc2ccccc2)C(=O)O)c2ccccc2N1	-2.17% (inactive)	
COc1cc(OC)cc(N(C(=O)C2COc3ccccc3O2)C(C(=O)NC2CCCCC2)c2ccc(O)cc2)c1 (stereo unspecified)	-5.19% (inactive)	
COc1ccccc1NC(=O)Nc1ccccc1C(N)=O	-5.31% (inactive)	
NC(=O)N/N=C/c1ccc(-c2ccc(S(=O)(=O)Nc3ncccn3)cc2)o1	-2.88% (inactive)	
CCOc1ccc(C(=O)N/N=C/c2ccc(-c3ccc(S(=O)(=O)Nc4ncccn4)cc3)o2)cc1	0.82% (inactive)	
CCOC(=O)CC(=O)CSc1ccc2nnc(-c3ccc(F)cc3)n2n1	0.81% (inactive)	
CC(C)CCN1CN(S(=O)(=O)c2cccs2)c2nc3ccccc3nc21	-2.77% (inactive)	
COc1cc(NC(=S)NN2CCN(C)CC2)cc(OC)c1	-3.9% (inactive)	

From PubChem BioAssay AID588689 (Southern Research Specialized Biocontainment Screening …, 2011)
